Assay in all cases: NCI-60 one-dose screen, 48 h (100 = growth as untreated, 0 = no growth, -100 = all killed)
Common to all, as to conditions: 10 µM unless noted

Experiment [1] has as its system NCI-H23 lung.
For experiment [2], the system named is NCI-H226 lung.
Experiment [3] concerns NCI-H322M lung.
The subject of experiment [4] is HOP-62 NSCLC.
Experiment [5] has as its system NCI-H460 lung.
Experiment [6] has as its system NCI-H522 lung.
Experiment [7] concerns A549/ATCC NSCLC.
The test system of experiment [8] is 786-0 renal.
In experiment [9] the test system is COLO 205 colon.
Experiment [10] relates to DU-145 prostate.
Experiment [11] deals with K-562 leukemia.
Experiment [12] deals with MDA-MB-231 breast.
Experiment [13] concerns SF-268 CNS.
Experiment [14] relates to SF-295 CNS.
For experiment [15], the system named is SF-539 CNS.
The test system of experiment [16] is UACC-257 melanoma.
Experiment [17] concerns M14 melanoma.
In experiment [18] the test system is MALME-3M melanoma.
In experiment [19] the test system is RXF 393 renal.

This is part of a sample that, as a whole, favours compounds with a hit. Of some 83,000 tested, about 20% had one in any assay.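 Testing used 96-well plates and a 48-hour single-concentration exposure. Example: -40 means 40% of the starting cells died.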 Values without a mark were called inactive. Active and inactive are the calls of the source. Rule for the calls: active = growth percent below 10; inactive = the rest.

Turning to `Cc1ccc2nc(N)nnc2c1`, the growth was 94.6% in experiment [1]; 103% in experiment [2]; 112% in experiment [3]; 105% in [4]; 112% in [5]; 99% in [6]. In addition, the growth in experiment [7] was 109%; in experiment [8] it was 98.4%; in experiment [9], 141%; in experiment [10], 98.4%; in experiment [11], 108%; in experiment [12], 127%. Also, the growth in experiment [13] was 98.2%; in experiment [14], 118%; in experiment [15], 103%; in experiment [16] it was 127%; in experiment [17] it was 99.2%.
For the compound `C[C@H](CCC[C@H](C)OS(=O)(=O)c1ccccc1)OS(=O)(=O)c1ccccc1`, the growth in experiment [1] was 107%; in [2], 90.4%; in experiment [3], 96.7%; in [4], 99.9%; in experiment [5], 114%; in experiment [6], 86.8%. In addition, the growth was 117% in [7]; 107% in experiment [8]; 115% in [9]; 119% in [10]; 110% in experiment [11]; 96.9% in experiment [18]. Further, the growth in experiment [12] was 103%; in experiment [19], 142%; in experiment [13], 105%; in experiment [14], 102%; in [15] it was 91.7%; in experiment [16] it was 107%. Also, the growth in experiment [17] is 106%.
With `O=S(=O)(O)c1cccc2cccnc12`, the growth in experiment [1] was 100%; in [2], 107%; in experiment [3], 122%; in experiment [4], 101%; in experiment [5] it was 112%; in experiment [6], 97.4%. Moreover, the growth is 106% in experiment [7]; 105% in [8]; 127% in experiment [9]; 120% in experiment [10]; 107% in [11]; 112% in experiment [18]. For the same compound, the growth in experiment [12] was 120%; in experiment [19], 124%; in [13] it was 95.1%; in experiment [14], 109%; in experiment [15], 109%; in experiment [16], 103%. Also, the growth in experiment [17] is 106%.
In the case of `CC(=O)Oc1c(Cl)cccc1-c1ccccc1`, the growth in experiment [1] was 111%; in [2], 98.9%; in experiment [3], 92.7%; in [4] it was 103%; in [5], 102%; in experiment [6], 94.3%. For the same compound, the growth was 89.9% in [7]; 104% in [8]; 111% in experiment [9]; 104% in [10]; 101% in experiment [11]; 111% in experiment [18]. Also, the growth in experiment [12] was 98.4%; in experiment [19], 110%; in [13], 95.1%; in experiment [14], 103%; in experiment [15], 104%; in experiment [16], 87.6%. Besides, in [17], the growth is 108%.
Regarding `CN(C)c1ccc2c(N(C)C)cc(N(C)C)nc2c1`, the growth in [1] was 97.5%; in experiment [2], 83.2%; in experiment [3], 64.9%; in [4] it was 82.1%; in experiment [5] it was 82.7%; in experiment [6], 79.3%. The growth in experiment [7] is 98.5%; in experiment [8], 94.8%; in experiment [9], 65%; in experiment [10], 93%; in experiment [11], 64.4%; in experiment [18], 98.4%. In addition, the growth is 64.2% in experiment [12]; 97.7% in experiment [19]; 91.6% in experiment [13]; 65.9% in experiment [14]; 84.9% in experiment [15]; 122% in experiment [16]. For the same compound, in [17], the growth was 81.7%.
Turning to `CCN(C(=O)Nc1ccccc1Cl)c1ccccc1`, the growth is 101% in experiment [1]; 107% in experiment [2]; 109% in experiment [3]; 111% in [4]; 108% in experiment [5]; 106% in [6]. In addition, the growth in experiment [7] was 100%; in experiment [8], 112%; in [9] it was 113%; in [10], 109%; in [11] it was 93.9%; in experiment [18], 100%. Besides, the growth in experiment [12] is 109%; in experiment [19] it was 115%; in [13] it was 109%; in experiment [15], 104%; in experiment [16], 102%; in [17] it was 111%.
As for `CCCCCC/C=C\CCCCCCCCCc1cc(O)cc(OC)c1O`, the growth in [1] was 11.2%; in experiment [2], 24.2%; in experiment [3], 4.07% (active); in experiment [4], 21.8%; in experiment [5], 8.62% (active); in experiment [6] it was -76.8% (active). For the same compound, the growth was 16.8% in experiment [7]; 10.6% in experiment [8]; -65.3% (active) in experiment [9]; 26% in experiment [10]; 7.81% (active) in [11]; -43.1% (active) in [12]. For the same compound, the growth in experiment [19] was 22.7%; in experiment [13] it was 9.15% (active); in [14] it was 2.68% (active); in experiment [15], -58.3% (active); in [16], -4.96% (active); in experiment [17] it was 27.3%.
For the compound `O=C1C=Cc2ccccc2/C1=C/c1[nH]c(=O)[nH]c1O`, the growth was 51.7% in experiment [1]; 45.2% in [2]; 57.8% in experiment [3]; 41.3% in [4]; 84.8% in [5]; -17.7% (active) in [6]. Further, the growth in [7] was 82%; in experiment [8], 27.6%; in [9], 34.3%; in [10], 54.5%; in [11], 26%; in experiment [18] it was 23.5%. The growth in experiment [12] was 62.6%; in experiment [19], 34.2%; in experiment [13] it was 55.2%; in [14], 28.9%; in experiment [15] it was 17.6%; in experiment [16], 2.03% (active). Also, the growth in experiment [17] is 22.3%.
As to `CN(C)c1ccc(O)c2c1CC1CC3C(N(C)C)C(=O)C(C(N)=O)=C(O)C3(O)C(=O)C1=C2O` (configuration not stated), the growth in experiment [1] was 51.1%; in experiment [2], 71%; in experiment [3], 38.7%; in [4], 55%; in experiment [5] it was 29.1%; in [6], 35.6%. For the same compound, the growth in experiment [7] is 21.3%; in experiment [8], 45.3%; in experiment [9] it was 56.3%; in experiment [10], 49%; in experiment [11], 45.2%; in [18], 46.8%. The growth is 66.3% in experiment [12]; 46.3% in experiment [19]; 46.1% in experiment [13]; 11.8% in experiment [14]; 41.6% in [15]; 48.4% in [16]. Also, the growth in [17] was 42.1%.

Source of the values: PubChem BioAssay (NCI).
